Consider 28 compounds from PubChem BioAssay AID493014 (National Center for Advancing Translational Sciences (NCATS), 2011).

The whole screen tested about 340,000 compounds, of which about 170 (0.05%) were called active. Another 26% or so got no clear call; they are omitted. The call rests on the fitted dose curve; in most records, active means well fitted inhibition curve with a large enough effect in the signal ratio, with a control signal flat (not every such curve was filed as active); inconclusive means small, poorly fitted or top-dose-only effect, or effect the other way, or a change in a side signal; inactive means flat fitted curve, though single readings scatter; the % refers to the signal ratio. What follows is part of a selection rich in actives, with near analogues and random picks from the rest. Where a call stands in place of a potency, no number is given.
Potency means the concentration at half of the fitted maximal effect.

This experiment in a line: qHTS Assay to Find Inhibitors of Chronic Active B-Cell Receptor Signaling. The conditions noted are these: ABC-DLBCL IkBa-CBG/CBR reporter, luminescence ratio, 4 h; series mostly up to 46.1 µM. An excerpt:
NIH Molecular Libraries Probe Production Network [MLPCN] NIH Chemical Genomics Center [NCGC] MLPCN Grant: 1 R03 DA031086-01A1 PI Name: Dr. R. Eric Davis NCGC Assay Overview: Diffuse large B-cell lymphoma (DLBCL) is the most common category of non-Hodgkin lymphoma, with ~20,000 new cases per year in the United States. DLBCL should be regarded as a collection of different neoplasms. Microarray gene expression analysis has defined two principal types of DLBCL, named for their similarity to normal B cell stages or activation states: a germinal center B-cell (GCB) type, and an activated B-cell (ABC) type. In ABC-DLBCL, a constitutive high-level activity of the NF-kappaB family of transcription factors has been observed (1) and NF-kappaB target genes are more highly expressed in ABC primary tumors than in GCB tumors. Functional studies have shown a constitutive high-level activity of the IkappaB (inhibitor of kappa-B) kinase (IKK) complex. […] Further analysis of DLBCL primary tumors for NF-kappaB target gene expression imply that although CARD11 is required for constitutive IKK activity in all ABC-DLBCL lines, mutations in CARD11 may be the root cause of IKK activation only in lines or tumors with such mutations. In other words, CARD11 mutations may explain NF-kappaB activation in only 10% of ABC-DLBCL cases. […] This process has been termed 'chronic active BCR signaling' (CABS). The goal of this screen is to find small-molecule inhibitors of the CABS pathway found in ABC-DLBCL lines using a cell-based assay that measures IkappaBalpa stability, which has already been extensively validated in the OCI-Ly3 line (PubChem AID:445; REF: 4). […] The assay uses green (CBG68) and red (CBR) emitting beetle luciferases [Chroma-GloTM developed by Promega Corp.] where the green luciferase is fused to IkappaBalpha and the red luciferase is present in its native state. Both luciferase genes are stably present in the TMD8 human ABC DLBCL cell line, but their expression is under the control of tetracycline-inducible promoters. Following the addition of doxycycline to induce expression of the luciferases, the green luminescence in control cultures rises only slowly because the CBG fusion partner IkappaBalpha is targeted by IKK activity for rapid degradation. In contrast, green luminescence rises rapidly in the presence of proteasome inhibitors or IKK inhibitors. The rise in red luminescence of CBR is not affected by proteasome or IKK inhibitors, and serves as normalization for cell number and nonspecific effects. Compounds were screened as a concentration-titration series that ranged from 46 uM to 3 nM.
NCGC Assay Protocol Summary: Cells were seeded in 1536-well plates at 5000 cells/4uL in IMDM medium containing 0.5% FBS, w/o phenol red, 1% penicillin/streptomycin. Then, 23 nL of compounds or DMSO were delivered to each well using a pin tool. One uL 20ng/ml doxycycline was then dispensed into white solid 1536-well plates and the plates were incubated at 37C/5% C02 in a cell incubator for 4 hrs. Then 4 uL luminescent substrate mix (in-house prepared: 150 mM Tris-Cl, pH 7.6, 3 mM MgCl2, 1% Triton X-100, 5 mM DTT, 0.2 mM CoA, 0.15 mM ATP, 5 mM D-luciferin, final concentrations) was added to each well. The plate was incubated at r.t. for 10-15 min. The plates were measured on a ViewLux plate reader for green luminescence (540/20 nm filter) and red luminescence (618/8 nm filter). The green and red luminescent signals were corrected for red and green luminescence filter overlap using previously determined filter calibration constants (determined using the procedure outlined in the Promega Technical Manual; REF 4). The %Activity was determined from the ratio of corrected green/red luminescent values. MG132 were used as control. […] Red luminescent %Activity was normalized to the difference between red luminesence in basal cells (0%Activity) and zero luminescence (-100% Activity). […]
With `CC(C)CN(C(=O)COC(=O)c1ccc(Cl)c(N)c1)c1c(N)n(Cc2ccccc2)c(=O)[nH]c1=O`, the Potency entry is “inactive”.

Take `O=C(c1ccc(N2CCOCC2)c([N+](=O)[O-])c1)N1CCN(c2ccccc2F)CC1`: the Potency result was “inactive”.

As to `C=CC[C@H](CC(=O)OC(C)(C)C)C(=O)OC[C@H]1CCCN1C(=O)[C@H](CC=C)CC(=O)N(CCO)Cc1ccccc1`, the Potency entry was “inactive”.

For `O=C(Cc1ccc(S(=O)(=O)N2CCOCC2)s1)N1CCN(c2ccc(C(F)(F)F)cc2[N+](=O)[O-])CC1`, the Potency entry is “inactive”.

Take `C/C=C/c1ccc(OCC(=O)NNC(=O)CN(C)S(=O)(=O)c2ccc(C)cc2)c(OC)c1`: the Potency result was “inactive”.

For `CCOC(=O)N1CCN(S(=O)(=O)c2ccc(OC)cc2)CC1`, the Potency entry is “inactive”.

Turning to `C/C(=N\NC(=S)NC(C)C)c1ccc(C(C)(C)C)cc1`, the Potency result is “inactive”.

For `COc1cccc(-c2sc3ccc(OC)cc3c2-c2ccc(OCCN3CCCCC3)cc2)c1`, the Potency was 18.4 µM (active).

Turning to `CC(C(=O)Nc1ccc(S(=O)(=O)N2CCCC2)cc1)N(C)Cc1ccc(F)cc1` (stereo not drawn), the Potency entry is “inactive”.

On to `Cc1cccc(Nc2nnc(SCC(=O)c3c(N)n(C4CC4)c(=O)[nH]c3=O)s2)c1C`, for which the Potency entry is “inactive”.

Regarding `COc1ccc(OCCCC(=O)Nc2cccc(S(=O)(=O)N3CCCCCC3)c2)cc1`, the Potency entry was “inactive”.

Turning to `COc1ccccc1-c1oc2ccccc2c1C#CCCCCO`, the Potency entry was “inactive”.

As for `COc1ccc(N2CCN(C(CNS(=O)(=O)c3ccc(C)cc3)c3ccccc3)CC2)cc1` (stereo not drawn), the Potency result is “inactive”.

Consider `Cc1c(O)c(C)c2c(c1O)C(=O)C[C@@H](c1ccccc1)O2`, for which the Potency entry is “inactive”.

`CC(C)(C)OC(=O)Nc1ccc([C@@H](NC(=O)OC(C)(C)C)C(=O)OC(C)(C)C)cc1`: the Potency entry is “inactive”.

`O=C1NC(Cc2ccc(O)cc2)c2nc3ccc(Cl)cc3c(=O)n2-c2ccccc21` (stereo not drawn): the Potency entry is “inactive”.

As for `CC(=O)c1ccc(OCCCC(=O)Nc2ccc(C)c(S(=O)(=O)N3CCOCC3)c2)cc1`, the Potency entry is “inactive”.

Consider `Cc1ccc(S(=O)(=O)N2CCN(C(=O)Cn3c(=O)cnc4ccccc43)CC2)c(C)c1`, for which the Potency entry is “inactive”.

Regarding `COc1ccc(-c2nc3c(s2)CCc2onc(-c4ccc(OC)cc4)c2-3)cc1`, the Potency result is “inactive”.

Regarding `COc1cc(C(c2c(NC(=O)c3ccco3)sc(C)c2C)N2CCOCC2)cc(OC)c1OC` (stereo not drawn), the Potency entry was “inactive”.

In the case of `COc1ccc(CNC(=O)CCn2cccc2)cc1`, the Potency result is “inactive”.

Turning to `COc1ccc(C)cc1NC(=O)c1cc(-c2ccccc2)nc2c1cnn2C(C)C`, the Potency result was “inactive”.

On to `CC(NC(=S)Nc1ccc(OC(F)F)cc1)c1ccc(F)cc1` (stereo not drawn), for which the Potency result was “inactive”.

As to `COc1ccc(NC(=O)CCC(=O)N2CCN(S(=O)(=O)c3ccc(C)cc3)CC2)c(OC)c1`, the Potency result is “inactive”.

On to `CCOC(=O)[C@@H]1[C@H]2COc3ccc(Br)cc3[C@H]2N2C(=O)N(c3ccc(C)cc3)C(=O)[C@@]12C`, for which the Potency result was “inactive”.

With `CC(C)(C)OC(=O)C[C@@H]1C/C=C\C[C@@H](CC(=O)N(CCO)Cc2ccccc2)C(=O)N[C@H](Cc2ccccc2)COC1=O`, the Potency result is “inactive”.

As to `CN(C(=O)c1cccc(NC(=O)C2CCN(C(=O)OC(C)(C)C)CC2)c1)C1CCC1`, the Potency result is “inactive”.

Consider `CN(C(=O)c1cccc(NC(=O)Cc2ccc([N+](=O)[O-])cc2)c1)C1CCC1`, for which the Potency result is “inactive”.
